Here are results for eight compounds from PubChem BioAssay (EPA / NIEHS).

Test [1] in a line: BSK_BT_PBMCCytotoxicity: PBMC Cytotoxicity Assessment in the BioMAP Diversity Plus: BT Assay (AID 2284225).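 Further: PBMC viability measured by Alamar Blue dye reduction fluorescence.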 The note with it: primary human B cells with PBMC. The method, boiled down: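 PBMC (75,000/well) pretreated with compound 1 h, then activated with SEB and TSST-1 (20 ng/mL each final), incubated 90 h; Alamar Blue added 6 h, fluorescence read at 546/580 nm. Fitted relative to DMSO.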

Read-out in test [2]: Secreted IgG (sIgG), gene 3500
Briefly: BSK_BT_sIgG: BioMAP Diversity Plus: BT Assay for Secreted IgG (sIgG) Biomarker Activity (AID 2284226). The note with it: primary human B cells with PBMC. An outline of the steps:
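Read-out: ELISA for secreted IgG after 24 h of chemical exposure in a B cell plus PBMC co-culture. Values reflect upward-direction fitting against DMSO negative controls.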

A short description of test [3]: BSK_BT_Bcell_Proliferation: Viability Assessment in the BioMAP Diversity Plus: BT Assay for B cell Proliferation (AID 2284227). The settings on record: primary human B cells with PBMC. An outline of the steps: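 Using a human primary B cell–PBMC co-culture, the assay measures total protein by sulforhodamine B absorbance as a gauge of proliferation after 72 h. Analysis followed the positive fitting direction with DMSO as baseline.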

Read-out in test [4]: Interleukin 6 (IL6), IL6 (gene 3569)
Briefly: BSK_BT_xIL6: BioMAP Diversity Plus: BT Assay for Interleukin 6 (IL6) Biomarker Activity (AID 2284228). The settings on record: primary human B cells with PBMC. The method, boiled down: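 Human B cell/PBMC co-culture; secreted IL-6 quantified by Luminex xMAP 24 h after chemical dosing, fitted relative to DMSO. Parallel PBMC viability by Alamar Blue after 1 h pretreatment, 20 ng/mL SEB and TSST-1, 90 h incubation.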

Read-out in test [5]: Tumor necrosis factor (Homo sapiens) (UniProt P01375)
Briefly: BSK_BT_xTNFa: BioMAP Diversity Plus: BT Assay for Tumor necrosis factor alpha (TNF-alpha) Biomarker Activity (AID 2284230). The note with it: primary human B cells with PBMC. The method, boiled down: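 Endpoint derived in the positive direction versus DMSO vehicle. Cells: B cells together with PBMC, exposed 24 h before TNF-alpha in the medium was read on the Luminex xMAP platform.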

Read-out in test [6]: Vascular cell adhesion molecule 1 (VCAM1), VCAM1 (gene 7412)
Description: BSK_MyoF_VCAM1: BioMAP Diversity Plus: MyoF Assay for Vascular cell adhesion molecule 1 (VCAM1) Biomarker Activity (AID 2284231). The settings on record: primary human lung fibroblasts. The method, boiled down: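 Primary human lung fibroblasts (BioMAP MyoF system) dosed with chemical, VCAM-1 measured by ELISA 24 hours later. Fitted in the positive direction against DMSO; parallel SRB staining assessed cytotoxicity.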

Read-out in test [7]: Collagen I, COL1A1 (gene 1277)
Briefly: BSK_MyoF_CollagenI: BioMAP Diversity Plus: MyoF Assay for Collagen I Biomarker Activity (AID 2284238). The note with it: primary human lung fibroblasts. An outline of the steps:
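Primary human lung fibroblasts (MyoF system) treated 24 h; Collagen I quantified by ELISA and fitted in positive direction against DMSO. Parallel SRB total-protein staining assessed overt cytotoxicity.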

Read-out in test [8]: Collagen III, COL3A1 (gene 1281)
Description: BSK_MyoF_CollagenIII: BioMAP Diversity Plus: MyoF Assay for Collagen III Biomarker Activity (AID 2284239). The note with it: primary human lung fibroblasts. An outline of the steps: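 Primary human lung fibroblasts (BioMAP MyoF system) exposed 24 h. Collagen III measured by ELISA; positive-direction fit relative to DMSO.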

Read-out in test [9]: Interleukin 17F (IL17F), IL17F (gene 112744)
Description: BSK_BT_xIL17F: BioMAP Diversity Plus: BT Assay for Interleukin 17F (IL17F) Biomarker Activity (AID 2284243). The settings on record: primary human B cells with PBMC. The method, boiled down: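 Human PBMC co-cultured with B cells, compound exposure 24 h; secreted IL-17F quantified by Luminex xMAP, referenced to DMSO control. PBMC viability measured in parallel by Alamar Blue reduction.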

Read-out in test [10]: Actin alpha 1 (ACTA1), ACTA1 (gene 58)
Briefly: BSK_MyoF_ACTA1: BioMAP Diversity Plus: MyoF Assay for Actin alpha 1 (ACTA1) Biomarker Activity (AID 2284244). The settings on record: primary human lung fibroblasts. The method, boiled down:
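Lung fibroblasts, human primary, 24 h compound exposure → a-SMA ELISA. Positive-direction fit vs DMSO control.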

Read-out in test [11]: Interleukin 2 (IL2), IL2 (gene 3558)
Description: BSK_BT_xIL2: BioMAP Diversity Plus: BT Assay for Interleukin 2 (IL2) Biomarker Activity (AID 2284245). The note with it: primary human B cells with PBMC. The method, boiled down:
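B cell + PBMC co-culture (human primary), compound added, 24 h incubation; secreted IL-2 measured multiplexed on Luminex xMAP; gain-of-signal fit vs DMSO.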

Read-out in test [12]: Collagen IV, COL4A1 (gene 1282)
Briefly: BSK_MyoF_CollagenIV: BioMAP Diversity Plus: MyoF Assay for Collagen IV Biomarker Activity (AID 2284247). The settings on record: primary human lung fibroblasts. An outline of the steps:
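Steps: dose human lung fibroblasts; culture 24 h; quantify Collagen IV by ELISA; fit increase versus DMSO control. Parallel SRB total-protein staining (0.1% SRB after 10% TCA fixation, 560 nm) tracks overt cytotoxicity.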

Read-out in test [13]: Interleukin 17A (IL17A), IL17A (gene 3605)
Description: BSK_BT_xIL17A: BioMAP Diversity Plus: BT Assay for Interleukin 17A (IL17A) Biomarker Activity (AID 2284229). The note with it: primary human B cells with PBMC. The method, boiled down: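 Co-culture of human B cells and PBMC, dosed for 24 h in 96-well format. Secreted IL-17A measured with Luminex xMAP; gain-direction fitting against DMSO as baseline.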

Read-out in test [14]: Basic fibroblast growth factor (bFGF), FGF2 (gene 2247)
Description: BSK_MyoF_bFGF: BioMAP Diversity Plus: MyoF Assay for Basic fibroblast growth factor (bFGF) Biomarker Activity (AID 2284246). The settings on record: primary human lung fibroblasts. The method, boiled down: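 ELISA-measured bFGF level serves as the read-out, taken 24 h after chemical dosing of human lung fibroblasts. Values represent signal gain over the DMSO negative control.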

Read-out in test [15]: Monokine induced gamma interferon (MIG), CXCL9 (gene 4283)
Description: BSK_KF3CT_MIG: BioMAP Diversity Plus: KF3CT Assay for Monokine induced gamma interferon (MIG) Biomarker Activity (AID 2284248). The note with it: primary human keratinocytes with fibroblasts. An outline of the steps: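 Human keratinocyte–foreskin fibroblast co-culture; MIG measured by ELISA 24 h after chemical dosing, fitted upward versus DMSO. Cytotoxicity was assessed in parallel cultures by SRB total-protein staining read at 560 nm.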

Read-out in test [16]: Vascular cell adhesion molecule 1 (VCAM1), VCAM1 (gene 7412)
Description: BSK_BF4T_VCAM1: BioMAP Diversity Plus: BF4T Assay for Vascular cell adhesion molecule 1 (VCAM1) Biomarker Activity (AID 2284249). The settings on record: primary human bronchial epithelial cells with fibroblasts. An outline of the steps:
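Human bronchial epithelial cell and dermal fibroblast co-culture exposed 24 h. VCAM-1 measured by ELISA; parallel SRB total-protein staining for cytotoxicity. Fitted in positive direction relative to DMSO.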

Active and inactive are the calls of the source. How the source made its calls: active means hit-call score of the fitted dose curve at least 0.9, where 1 is the maximum; inactive means score below 0.9.

Sequence of Tumor necrosis factor (Homo sapiens) (P01375 whole entry, looked up): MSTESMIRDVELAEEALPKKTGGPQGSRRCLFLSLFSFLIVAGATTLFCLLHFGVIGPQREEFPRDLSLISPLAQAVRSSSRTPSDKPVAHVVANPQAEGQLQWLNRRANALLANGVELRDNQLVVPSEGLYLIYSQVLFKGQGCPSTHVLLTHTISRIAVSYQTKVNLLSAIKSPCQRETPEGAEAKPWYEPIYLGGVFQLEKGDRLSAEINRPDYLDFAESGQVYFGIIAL

By AC50 is commonly meant the concentration at which the activity in the assay is half-maximal. Take `Brc1nc2ccccc2s1`: the outcome in [1], in [2], in [3], in test [5], in [6] and in [7] was inactive. For the same compound, the result in test [8], in test [9], in test [10] and in test [12] was inactive. Besides, the AC50 in [4] is 0.338 µM (active); in test [11] it was 0.431 µM (active).
Turning to `CCN(CC)c1ccc(C=O)c(O)c1`, the result in test [1], in [3], in test [4], in test [13], in [5] and in [7] was inactive. Also, the outcome in test [8], in test [9], in test [10], in test [11], in test [14] and in test [12] was inactive. For the same compound, in [2], the half-maximal activity concentration (AC50) is 20 µM (active).
Regarding `CCN(CC)c1ccc(C=O)cc1`, the result in [1], in [2], in [3], in test [4], in [13] and in test [5] was inactive. In addition, the result in test [7], in [8], in test [9], in [10], in test [11] and in test [12] was inactive.
Regarding `CC1=CC2C3C=CC(C3)C2C1C` (stereo not given), the result in test [1], in test [3], in test [5], in test [7], in [8] and in test [9] was inactive. In addition, the outcome in test [10], in test [11], in test [14] and in [12] was inactive. The half-maximal activity concentration (AC50) in test [2] was 20 µM (active); in [4], 16.7 µM (active).
In the case of `FC(F)(F)C(F)(F)C(F)(F)C(F)(F)C(F)(F)C(F)(F)CC[Si](Cl)(Cl)Cl`, the result in [1], in [2], in test [3], in test [4], in [5] and in test [6] was inactive. In addition, the outcome in [7], in test [8], in test [9], in [10], in test [11] and in test [12] was inactive. Moreover, the outcome in [15] and in test [16] was inactive.
For the compound `NCC(F)(F)C(F)(F)C(F)(F)C(F)(F)C(F)(F)C(F)(F)F`, the result in [1], in [2], in test [3], in test [4], in test [13] and in test [5] was inactive. Moreover, the outcome in test [7], in test [8], in test [9], in test [10], in [11] and in test [12] was inactive. The outcome in [15] and in test [16] was inactive.
For the compound `CC(C)CCCC(C)CCO` (stereo not given), the result in test [1], in test [2], in test [3], in test [4], in test [5] and in test [9] was inactive. The outcome in test [11] and in test [12] was inactive. The AC50 was 29.9 µM (active) in test [6], 31.6 µM (active) in [7], 35.3 µM (active) in test [8] and 30.9 µM (active) in test [10].
For the compound `O=C=Nc1cccc2c(N=C=O)cccc12`, the result in [1], in test [3], in test [4], in test [5], in test [7] and in test [8] was inactive. In addition, the outcome in [9], in [10], in [11] and in test [12] was inactive. In addition, the AC50 in test [2] was 12 µM (active).
